Hits are enriched below; roughly 4.8% of the tested compounds scored in any of these assays.
DAX1 inh-1: inhibitors of DAX1 repression of SF-1 activated StAR promoter; HEK293T StAR-luciferase reporter, SF-1/DAX-1 repression relief; inhibition, % at 6.8 µM; hit rate 1.1% among 370,000;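 active = inhibition above the mean over all tested compounds plus 3 SD, cut at about 3.6% in these data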;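 note: 0% = DAX-1 cells with DMSO and 100% = cells lacking DAX-1 with DMSO; higher inhibition means more luminescence from relief of DAX-1 repression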
hgDAF-12 ag: hgDAF-12 agonism, primary luciferase screen; HEK293 GAL4-hgDAF12 UAS-luciferase reporter, agonist luminescence; normalized to butyrate control; hit rate 1.8% among 370,000; activation, % at 6.8 µM;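 active = activation above a cutoff set at the mean of all screened compounds plus 3 SD, cut at about 10% in these data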;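 note: 0% = DMSO wells and 100% = sodium butyrate wells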
ssDAF-12 act: S. stercoralis DAF-12 activation, primary screen | hit rate 1% among 370,000 | HEK293 ssDAF-12/GRIP1 lit1-tk-luc reporter, luminescence; % of 3 µM dafachronic acid response | activation, % at 6.8 µM;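 active = activation above the mean over all tested compounds plus 3 SD, cut at about 0.9% in these data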;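 note: 0% = DMSO-only wells and 100% = 3 µM delta7-dafachronic acid wells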
hcDAF12 agonist: activates DAF-12 receptor from parasite H. contortus; hit rate 1.4% among 370,000; HEK293 hcDAF-12 lit1-tk-luc reporter, luminescence; 0% DMSO, 100% Δ7-dafachronic acid; activation, % at 6.8 µM; AID 652067;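 active = activation above the mean of all tested compounds plus 3 SD, cut at about 5.5% in these data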;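 note: 100% = response to 3 µM Δ7-dafachronic acid high control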
DAX1 inh-2: NR0B1 (DAX1) inhibition; HEK293 Gal4-DAX1 luciferase reporter, luminescence; hit rate 0.99% among 340,000; inhibition, % at 6.75 µM;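 active = inhibition above the mean over all tested compounds plus 3 SD, cut at about 4.2% in these data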;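 note: 0% = DAX1-transfected cells with DMSO and 100% = empty-vector control cells with DMSO; inhibition shows as a rise in luminescence from relieved DAX1 repression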
Target sequence (P51843 207-470 limits assumed): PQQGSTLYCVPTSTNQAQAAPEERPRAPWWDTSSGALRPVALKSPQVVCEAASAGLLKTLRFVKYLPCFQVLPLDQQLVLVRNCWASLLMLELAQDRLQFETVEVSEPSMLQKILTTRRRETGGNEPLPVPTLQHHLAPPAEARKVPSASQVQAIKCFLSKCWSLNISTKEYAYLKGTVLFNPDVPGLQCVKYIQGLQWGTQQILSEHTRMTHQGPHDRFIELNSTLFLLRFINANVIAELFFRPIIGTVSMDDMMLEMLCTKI
SMARCA2 activ: increases SMARCA2 function in MMTV reporter cells; hit rate 1% among 370,000; activation, % at 9.1 µM; MG213 cells, MMTV-luciferase reporter, dexamethasone, overnight; AID 652017; in the data active = activation above about 7.8%;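 note: 0% = vehicle wells and 100% = reference activator wells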
Numbers without * were called inactive.

Screening CS(=O)(=O)N(CC(=O)Nc1ccccc1C(=O)NCc1ccco1)c1ccc2c(c1)OCCO2 returned DAX1 inh-1 -1, hgDAF-12 ag -2, ssDAF-12 act -2, hcDAF12 agonist -1, DAX1 inh-2 1 and SMARCA2 activ -3.
Screening COC(=O)C1=C(C)N(CCc2ccccc2)C(=O)C1(NS(=O)(=O)c1ccc(NC(C)=O)cc1)C(F)(F)F (centres undefined) returned DAX1 inh-1 0, hgDAF-12 ag -2, ssDAF-12 act -1, hcDAF12 agonist 0, DAX1 inh-2 0 and SMARCA2 activ -2.
Screening C/C(=N\NC(=O)c1nn(C)cc1Br)c1cccc(NC(=O)C2CCCC2)c1 returned DAX1 inh-1 2, hgDAF-12 ag 11*, ssDAF-12 act 0, hcDAF12 agonist 1, DAX1 inh-2 2 and SMARCA2 activ 0.
For COc1ccc(CCN2C(=O)C(O)=C(C(=O)c3ccco3)C2c2cccs2)cc1OC (centres undefined) the results were DAX1 inh-1 0, hgDAF-12 ag -1, ssDAF-12 act -1, hcDAF12 agonist -1, DAX1 inh-2 0 and SMARCA2 activ -3.
For CCNCc1ccc(OCc2ccccc2F)c(OC)c1 the results were DAX1 inh-1 1, hgDAF-12 ag 5, ssDAF-12 act -1, hcDAF12 agonist 0, DAX1 inh-2 1 and SMARCA2 activ 1.
Cc1cccc(OCC(=O)N2CCC(c3ccccc3)C2)c1 (centres undefined) was read as DAX1 inh-1 1, hgDAF-12 ag 10*, ssDAF-12 act -1, hcDAF12 agonist 3, DAX1 inh-2 1 and SMARCA2 activ 2.
Screening N#Cc1ccc(/C=C2\CC3(OC(=O)c4ccc(F)cc4)CCCN2C3)cc1 (centres undefined) returned DAX1 inh-1 0, hgDAF-12 ag 2, ssDAF-12 act -1, hcDAF12 agonist -2 and SMARCA2 activ -4.
`COC(=O)c1sc(C(C)(C)C)cc1CS(=O)(=O)c1ccccn1` gave DAX1 inh-1 0, hgDAF-12 ag 0, ssDAF-12 act -1, hcDAF12 agonist 0, DAX1 inh-2 -1 and SMARCA2 activ -5.
Cc1cc(/C=N/Nc2ccc([N+](=O)[O-])cn2)c(C)n1-c1ccc(C(=O)O)cc1 was read as DAX1 inh-1 0, hgDAF-12 ag 5, ssDAF-12 act -2, hcDAF12 agonist 0, DAX1 inh-2 6.6* and SMARCA2 activ 2.
Screening Cc1ccc(S(=O)(=O)Nc2ccc(S(=O)(=O)Nc3cc(C)nc(C)n3)cc2)cc1 returned DAX1 inh-1 2, hgDAF-12 ag 3, ssDAF-12 act -1, hcDAF12 agonist 2, DAX1 inh-2 1 and SMARCA2 activ -6.
For COc1cc(NC(=O)c2ccc(C)cc2)c(OC)cc1NC(=O)CN1CCCCC1 the results were DAX1 inh-1 -1, hgDAF-12 ag 0, ssDAF-12 act -1, hcDAF12 agonist 0, DAX1 inh-2 -1 and SMARCA2 activ -2.
CN(Cc1nc(-c2cccc(Cl)c2)no1)C1CCOCC1 was read as DAX1 inh-1 2, hgDAF-12 ag 12*, ssDAF-12 act -1, hcDAF12 agonist 3, DAX1 inh-2 0 and SMARCA2 activ -2.
Screening O=C(CCNc1ccc(Cc2ccncc2)cc1)c1ccc([N+](=O)[O-])cc1 returned DAX1 inh-1 -1, hgDAF-12 ag 1, ssDAF-12 act 11*, hcDAF12 agonist 1, DAX1 inh-2 0 and SMARCA2 activ 2.
For O=C(c1cc2ccccc2cc1OCC(O)CN1CCCCC1)N1CCCCC1 (centres undefined) the results were DAX1 inh-1 -1, hgDAF-12 ag 3, ssDAF-12 act -1, hcDAF12 agonist 1, DAX1 inh-2 1 and SMARCA2 activ -1.
CC(C1CC1)N(Cc1ccccc1)C(=O)NC(=O)c1ccc(F)cc1 (centres undefined) was read as DAX1 inh-1 3, hgDAF-12 ag 12*, ssDAF-12 act -1, hcDAF12 agonist 0, DAX1 inh-2 1 and SMARCA2 activ 0.
`O=C(O)c1ccc(Cn2cnc3cccnc32)cc1` gave DAX1 inh-1 0, hgDAF-12 ag -2, ssDAF-12 act -1, hcDAF12 agonist -1, DAX1 inh-2 0 and SMARCA2 activ -2.
For CCN(CC(=O)Nc1ccccc1C(F)(F)F)C(=O)Cn1c(=O)cnc2ccccc21 the results were DAX1 inh-1 0, hgDAF-12 ag -3, ssDAF-12 act -1, hcDAF12 agonist 0, DAX1 inh-2 -1 and SMARCA2 activ -2.
`CCOC(=O)N1CCN(C(=O)COc2cc(=O)n(CC)c3ccccc23)CC1` gave DAX1 inh-1 0, hgDAF-12 ag 0, ssDAF-12 act -1, hcDAF12 agonist -1, DAX1 inh-2 8.2* and SMARCA2 activ -1.
For O=C(c1cc2cc(F)ccc2[nH]1)N(Cc1cccnc1)CC1CCCN(C2CCCCC2)C1 (centres undefined) the results were DAX1 inh-1 2, hgDAF-12 ag 1, ssDAF-12 act 0, hcDAF12 agonist 3, DAX1 inh-2 1 and SMARCA2 activ -2.
`Cc1ccc(OCC(=O)c2c[nH]c3ccccc23)c([N+](=O)[O-])n1` gave DAX1 inh-1 2, hgDAF-12 ag 4, ssDAF-12 act 1, hcDAF12 agonist 6.3*, DAX1 inh-2 3 and SMARCA2 activ -1.
COc1cc(C(=O)Nc2nnc(SCC(=O)NCC3CCCO3)s2)cc(OC)c1OC (centres undefined) was read as DAX1 inh-1 -1, hgDAF-12 ag 2, ssDAF-12 act -1, hcDAF12 agonist 0, DAX1 inh-2 1 and SMARCA2 activ -3.
For O=C(NCc1ccccc1CN1CCCC1)C1CCN(C(=O)c2ccc(F)cc2)CC1 the results were DAX1 inh-1 3.8*, hgDAF-12 ag 0, ssDAF-12 act -1, hcDAF12 agonist 0, DAX1 inh-2 0 and SMARCA2 activ -3.
For COc1ccc(C2Nc3cccc4cccc(c34)N2)cc1Br the results were DAX1 inh-1 0, hgDAF-12 ag 2, ssDAF-12 act 1.1*, hcDAF12 agonist 5, DAX1 inh-2 -1 and SMARCA2 activ -1.
`Cc1cc(NC(=O)CSc2ccccn2)cc(NC(=O)CSc2ccccn2)c1` gave DAX1 inh-1 0, hgDAF-12 ag 0, ssDAF-12 act -1, hcDAF12 agonist 1, DAX1 inh-2 0 and SMARCA2 activ -4.
Cc1ccc(C(=O)Nc2nc3ccc(S(C)(=O)=O)cc3s2)o1 was read as DAX1 inh-1 0, hgDAF-12 ag 12*, ssDAF-12 act -1, hcDAF12 agonist 2, DAX1 inh-2 1 and SMARCA2 activ 1.
For Cc1cc(=O)oc2cc(NC(=O)c3ccccc3Cl)ccc12 the results were DAX1 inh-1 1, hgDAF-12 ag 13*, ssDAF-12 act 0, hcDAF12 agonist 3, DAX1 inh-2 0 and SMARCA2 activ 6.
Cc1ccsc1/C=N/Nc1ccc(C(=O)O)cc1 was read as DAX1 inh-1 1, hgDAF-12 ag 2, ssDAF-12 act 0, hcDAF12 agonist 6.4*, DAX1 inh-2 -5 and SMARCA2 activ -3.
`CCOc1cc(/C=C/c2nc3ccccc3c(=O)[nH]2)ccc1O` gave DAX1 inh-1 1, hgDAF-12 ag 6, ssDAF-12 act -1, hcDAF12 agonist 2, DAX1 inh-2 1 and SMARCA2 activ 3.

High-throughput results deposited in PubChem by The Scripps Research Institute Molecular Screening Center.
